Screening data deposited in PubChem by National Center for Advancing Translational Sciences (NCATS).
This is a sample that favours compounds with a hit; in the whole collection about 19% have one here.
IL1B secr inh: qHTS for Inhibitors of Inflammasome Signaling: IL-1-beta AlphaLISA Primary Screen | THP-1 LPS/ATP IL-1B secretion, AlphaLISA, 16 h; active compounds read low | 360,000 tested, 4.7% active | activity change, % at 57.5 µM | AID 743279, 2014; in the data active = activity change below about -50%; inconclusive = mostly about -30% to -49%
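Secreted IL-1B measured by AlphaLISA bead assay after 16 h compound exposure of THP-1 cells; compounds (final up to 57.5 uM) added 1 h before LPS (250 ng/mL) and ATP (1.25 mM) stimulation; lower signal means less secretion.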
DT40 TDP1 CPT: qHTS for Inhibitors of human tyrosyl-DNA phosphodiesterase 1 (TDP1): qHTS in cells in presence of CPT. chicken DT40 Tdp1-/-;hTDP1 cells + 20 nM CPT, ATP luminescence, 48 h. Potency, µM (top dose mostly 46.2 µM), without a hit: top-dose activity change, negative = growth inhibition, usual class: inhibitors. 420,000 tested, 12% active; also: potency is read from the fitted curve at half-maximal effect; nearly all actives have a fitted effect of over 55% in size
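Cell growth measured by CellTiter-Glo luminescence after a minimum 48 h, 37 C compound exposure with 20 nM CPT in Tdp1-knockout DT40 cells stably expressing hTDP1, seeded 400/well; qHTS titration format.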
HT1080NT lethal: qHTS for induction of synthetic lethality in tumor cells producing 2HG: qHTS for the HT-1080-NT fibrosarcoma cell line. HT-1080-NT fibrosarcoma viability, CellTiter-Glo ATP luminescence, 48 h. Potency, µM (series often up to 46.1 µM), for the others: at the top dose activity, negative = less viability, actives largely listed as cytotoxic. 360,000 tested, 1.6% active;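 also: NT is the 2HG producing partner of a matched IDH1 knockdown line; potency is read from the fitted curve at half-maximal effect; 0% = DMSO-treated cells and -100% = media-only wells without cells; nearly all actives have a fitted effect of over 55% in size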
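Compounds were tested in concentration-response format on HT-1080-NT cells for 48 hours at 37 degrees C. Cell viability came from CellTiter-Glo luminescence; curves were classified by r2, response magnitude and activity.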
TDP1 cell noCPT: qHTS for Inhibitors of human tyrosyl-DNA phosphodiesterase 1 (TDP1): qHTS in cells in absence of CPT; Potency, µM (highest dose often 46.2 µM), for inactives: at the top dose activity change, negative = growth inhibition, most hits filed as inhibitors; DT40 Tdp1-/- hTDP1 cells, no CPT, ATP luminescence, 48 h; 420,000 tested, 15% active; also: potency is read from the fitted curve at half-maximal effect; nearly all actives have a fitted effect of over 55% in size
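Readout: luminescence from CellTiter-Glo after 30 min in the dark at RT. Cells: DT40 Tdp1-/- with stable hTDP1, 400/well. Exposure: compounds alone, ≥48 hr, 37 °C.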
HT1080 IDH1KD tx: qHTS for induction of synthetic lethality in tumor cells producing 2HG: qHTS for the HT-1080-IDH1KD cell line; Potency, µM (highest dose often 46.1 µM), without a hit: top-dose activity, negative = toxicity, actives largely listed as cytotoxic; HT-1080 IDH1 knockdown viability, ATP luminescence, 48 h; 360,000 tested, 2% active;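 also: potency is read from the fitted curve at half-maximal effect; 0% = DMSO wells and -100% = cell-free medium wells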
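Knockdown cells (IDH1KD HT-1080) received compounds 2 h after plating at 750 cells/well and were kept 48 h at 37 °C in 5% FBS RPMI. A CellTiter-Glo luminescence read gave % activity for curve fitting.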
* marks the source's active call; other numbers are inactive results. Unless noted, calls follow the shape of the dose curve; as a rule, active = well fitted curve in the direction sought with a large enough effect; inconclusive = small, poorly fitted or top-dose-only effect, or another doubt; inactive = no such curve, though single readings can be large; an effect the other way counts as inactive or inconclusive. Unless noted, % is scaled to controls: 0 for no effect and ±100 for the full control effect.

How did COc1ccc(OC)c(C(Nc2ccccc2)P(=O)(OC(C)C)OC(C)C)c1 (configuration not stated) do in these assays?
IL1B secr inh: 8; DT40 TDP1 CPT: inconclusive; HT1080NT lethal: -5%; TDP1 cell noCPT: 16µM*; HT1080 IDH1KD tx: 0%

What do the screens show for `Cc1cccc2c1N(N=O)CCC2`?
IL1B secr inh: 8; DT40 TDP1 CPT: 9%; HT1080NT lethal: 8%; TDP1 cell noCPT: 0%; HT1080 IDH1KD tx: 7%

Results for COC(=O)C1=C(c2cccc(OCc3ccccc3)c2)C[C@@H]2CC[C@H]1N2C(=O)NC1CCN(Cc2ccccc2)CC1 ?
IL1B secr inh: -63*; DT40 TDP1 CPT: 6.5µM*; HT1080NT lethal: 23µM*; TDP1 cell noCPT: 6.5µM*; HT1080 IDH1KD tx: inconclusive

What do the screens show for `COc1ccc2c3c([nH]c2c1)C(C)NCC3` (configuration not stated)?
IL1B secr inh: 0; DT40 TDP1 CPT: 2.6µM*; HT1080NT lethal: -5%; TDP1 cell noCPT: inconclusive; HT1080 IDH1KD tx: -1%

What do the screens show for `COc1cc(OC)c(NS(=O)(=O)c2cc(-c3cnc(C4CC4)o3)ccc2C)cc1Cl`?
DT40 TDP1 CPT: 13µM*; TDP1 cell noCPT: 6.5µM*

How did CC(C)CCNC(=O)c1c(N)n(CC2CCCO2)c2nc3ccccc3nc12 (configuration not stated) do in these assays?
IL1B secr inh: inconclusive; DT40 TDP1 CPT: 26µM*; HT1080NT lethal: inconclusive; TDP1 cell noCPT: 29µM*; HT1080 IDH1KD tx: inconclusive

What do the screens show for `O=C1NC(=O)N(Cc2ccc(F)cc2)C(=O)/C1=C\C=C\c1ccco1`?
IL1B secr inh: -96*; DT40 TDP1 CPT: 7.3µM*; HT1080NT lethal: 21µM*; TDP1 cell noCPT: 7.3µM*; HT1080 IDH1KD tx: inconclusive

What do the screens show for `Oc1ccccc1C1NCc2ccccc2-n2cccc21` (configuration not stated)?
IL1B secr inh: inconclusive; DT40 TDP1 CPT: inconclusive; HT1080NT lethal: -36%; TDP1 cell noCPT: inconclusive; HT1080 IDH1KD tx: inconclusive

Results for O=C(C1CCC(=O)N1C1CCCCC1)N1CCC2(CC1)OCCO2 (configuration not stated) ?
IL1B secr inh: 0; DT40 TDP1 CPT: -5%; HT1080NT lethal: -5%; TDP1 cell noCPT: -8%; HT1080 IDH1KD tx: 5%

Results for CC1=C(O)C(=O)C=C2C1=CC=C1C2(C)CCC2(C)C3CC(C)(C(=O)O)CCC3(C)CCC12C (configuration not stated) ?
IL1B secr inh: -57*; DT40 TDP1 CPT: 1.3µM*; HT1080NT lethal: 4.6µM*; TDP1 cell noCPT: 1µM*; HT1080 IDH1KD tx: 1.6µM*

Results for CC(C)OCC(O)CN1CC2C[C@@H](C1)Cn1c2cccc1=O (some centres not stated) ?
IL1B secr inh: 9; DT40 TDP1 CPT: 5%; HT1080NT lethal: 16%; TDP1 cell noCPT: 0%; HT1080 IDH1KD tx: 0%

Results for O=[N+]([O-])c1ccc(S(=O)(=O)N2CCn3cccc3C2c2ccccc2F)cc1 (configuration not stated) ?
DT40 TDP1 CPT: inconclusive; TDP1 cell noCPT: 16µM*

Results for CNC(=O)Oc1ccc(-c2cn3cc(Cl)ccc3n2)cc1 ?
IL1B secr inh: inconclusive; DT40 TDP1 CPT: 21µM*; HT1080NT lethal: -1%; TDP1 cell noCPT: inconclusive; HT1080 IDH1KD tx: -16%

What do the screens show for `CSCCC(c1nnnn1C(C)(C)C)N1CCC2(CC1)C(=O)NCN2c1ccccc1` (configuration not stated)?
IL1B secr inh: -10; DT40 TDP1 CPT: inconclusive; HT1080NT lethal: -22%; TDP1 cell noCPT: inconclusive; HT1080 IDH1KD tx: 2%

What do the screens show for `CS(=O)(=O)Nc1ccc(Cc2noc(-c3ccc4[nH]cc(CCN)c4c3)n2)cc1`?
DT40 TDP1 CPT: -18%; TDP1 cell noCPT: inconclusive

Results for O=C(NN1C(=O)C2C3C=CC(C4CC34)C2C1=O)c1cccc(Br)c1 (configuration not stated) ?
IL1B secr inh: 0; DT40 TDP1 CPT: -25%; HT1080NT lethal: 1%; TDP1 cell noCPT: inconclusive; HT1080 IDH1KD tx: 0%

What do the screens show for `CCC(c1nnnn1C1CCCC1)N1CCC2(CC1)C(=O)NCN2c1ccccc1` (configuration not stated)?
IL1B secr inh: -15; DT40 TDP1 CPT: inconclusive; HT1080NT lethal: 16%; TDP1 cell noCPT: -24%; HT1080 IDH1KD tx: 4%

Results for CC1CN1P(=O)(Oc1ccc2ccccc2c1)N1CC1C (configuration not stated) ?
IL1B secr inh: 6; DT40 TDP1 CPT: inconclusive; HT1080NT lethal: 8%; TDP1 cell noCPT: inconclusive; HT1080 IDH1KD tx: 8%

What do the screens show for `NCC(CS(=O)(=O)O)c1ccc(Cl)cc1` (configuration not stated)?
DT40 TDP1 CPT: 3%; TDP1 cell noCPT: -21%

Results for CC(=O)C1CCC2C3CCC4CC(O)CCC4(C)C3CCC12C#N (configuration not stated) ?
IL1B secr inh: -24; DT40 TDP1 CPT: inconclusive; HT1080NT lethal: -1%; TDP1 cell noCPT: inconclusive; HT1080 IDH1KD tx: 6%

Results for COC1C(O)C(C)O[C@H](OC2CC[C@@]3(C=O)C4CC[C@]5(C)C(C6=CC(=O)OC6)CC[C@@]5(O)C4CC[C@@H]3C2)C1O (some centres not stated) ?
DT40 TDP1 CPT: 0.65µM*; TDP1 cell noCPT: 0.37µM*

How did C[C@]1(O)CCC2C3CC[C@H]4C[C@@H](OC(=O)[C@@H](N)CCCCN)CC[C@]4(C)C3CC[C@@]21C (some centres not stated) do in these assays?
IL1B secr inh: -8; DT40 TDP1 CPT: inconclusive; HT1080NT lethal: -3%; TDP1 cell noCPT: 26µM*; HT1080 IDH1KD tx: 0%

What do the screens show for `CCCc1ccc(OCC(=O)Nc2ccc(Cl)cc2C(=O)c2ccccc2)cc1`?
DT40 TDP1 CPT: -19%; TDP1 cell noCPT: -20%

Results for c1ccc2c(N3CCNCC3)cccc2c1 ?
IL1B secr inh: inconclusive; DT40 TDP1 CPT: 18µM*; HT1080NT lethal: -29%; TDP1 cell noCPT: inconclusive; HT1080 IDH1KD tx: inconclusive

How did Cc1ccc(C(=O)N2CC2C)cc1 (configuration not stated) do in these assays?
IL1B secr inh: -9; DT40 TDP1 CPT: -13%; HT1080NT lethal: -1%; TDP1 cell noCPT: -19%; HT1080 IDH1KD tx: -8%
